A short description of assay [1]: compound effects on lung adenocarcinoma cell viability – A549, calcein-AM fluorescence, 48 h, basal, profiling panel (AID 1162). Also: test concentration not given here. Conditions: higher = more signal.
A short description of assay [2]: compound effects on differentiated 3T3-L1 adipocyte viability – cell-based, 3T3-L1 adipocytes, calcein-AM fluorescence, 48 h, basal, profiling panel (AID 1163). Also: test concentration not given here. Conditions: 3T3-L1 adipocytes viability, higher = more signal.
Assay [3] is described as follows: compound effects on hepatocellular carcinoma cell viability – HepG2, calcein-AM fluorescence, 48 h, basal, profiling panel (AID 1164). Also: test concentration not given here. Particulars: higher = more signal.
The nature of assay [4]: compound effects on multiple myeloma cell viability – MM1S, calcein-AM fluorescence, 48 h, basal, profiling panel (AID 1165).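 Also: viability of MM1S multiple myeloma cells under basal unstimulated conditions; test concentration not given here.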 Particulars: higher = more signal.
Assay [5] in a line: calcein-AM signal in unstimulated myeloma cells – cell-based, calcein-AM fluorescence, 48 h, PK04 Diversity Set, profiling panel (AID 1166).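 Also: cells grown under basal conditions without added stimulus; test concentration not given here.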 Particulars: RPMI8226 myeloma viability, higher = more signal.
Assay [6] can be described thus: JC-1 mitochondrial signal, unstimulated HepG2 cells – cell-based, JC-1 fluorescence, 24 h, 100 nL compound, profiling panel (AID 1167). Also: test concentration not given here. Particulars: HepG2 mitochondrial potential, higher = more signal.
A short description of assay [7]: JC-1 mitochondrial signal, unstimulated adipocytes – cell-based, JC-1 fluorescence, 3T3-L1 adipocytes, 24 h, 100 nL compound, profiling panel (AID 1168). Also: test concentration not given here. Conditions: JC-1 mitochondrial fluorescence, higher = more signal, called active from +8 up or from −8 down.
Assay [8] can be described thus: JC-1 mitochondrial signal, unstimulated myeloma cells – cell-based, JC-1 fluorescence, RPMI8226, 24 h, 100 nL compound, profiling panel (AID 1169). Also: test concentration not given here. Particulars: JC-1 mitochondrial potential fluorescence, higher = more signal.
The nature of assay [9]: JC-1 mitochondrial signal, unstimulated MM1S myeloma – cell-based, JC-1 fluorescence, 24 h, 100 nL compound, profiling panel (AID 1170). Also: test concentration not given here. Particulars: MM1S mitochondrial potential, higher = more signal.
The nature of assay [10]: resazurin metabolic signal in A549 cells – cell-based, resazurin fluorescence, 24 h, PK04 Diversity Set, profiling panel (AID 1171). Also: test concentration not given here. Particulars: A549 viability, higher = more signal, called active from +8 up or from −8 down.
A short description of assay [11]: resazurin metabolic signal in HepG2 cells – cell-based, resazurin fluorescence, 24 h, PK04 Diversity Set, profiling panel (AID 1172). Also: test concentration not given here. Particulars: HepG2 viability, higher = more signal.
Assay [12] is described as follows: budding yeast growth changes without added modifier – OD600, strain BY4716, 24 h, basal condition, primary screen (AID 1173). Particulars: S. cerevisiae BY4716 growth, OD600, 24 h; higher = more signal, called active from +8 up or from −8 down.
Assay [13] can be described thus: viability profiling in MM1S myeloma cells – cell-based, resazurin fluorescence, basal, 24 h, PK04 Diversity Set, profiling panel (AID 1174). Also: test concentration not given here. Conditions: higher = more signal, called active from +8 up or from −8 down. A general note: Alamar Blue is a resazurin reagent that responds to reducing activity.
In assay [14] the target is Dihydroorotate dehydrogenase (quinone), mitochondrial (Plasmodium falciparum (isolate 3D7)) (UniProt Q08210). Put plainly: inhibition of P. falciparum DHODH – biochemical, C-terminal His tag, absorbance 600 nm, primary screen (AID 1175).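 Also: recombinant parasite enzyme with a five histidine tag at its C terminus; test concentration not given here.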 Conditions: PfDHODH enzyme, DCIP absorbance 600 nm; higher = more signal, called active from +8 up or from −8 down.
Dihydroorotate dehydrogenase (quinone), mitochondrial (Plasmodium falciparum (isolate 3D7)), sequence (Q08210 whole entry, looked up): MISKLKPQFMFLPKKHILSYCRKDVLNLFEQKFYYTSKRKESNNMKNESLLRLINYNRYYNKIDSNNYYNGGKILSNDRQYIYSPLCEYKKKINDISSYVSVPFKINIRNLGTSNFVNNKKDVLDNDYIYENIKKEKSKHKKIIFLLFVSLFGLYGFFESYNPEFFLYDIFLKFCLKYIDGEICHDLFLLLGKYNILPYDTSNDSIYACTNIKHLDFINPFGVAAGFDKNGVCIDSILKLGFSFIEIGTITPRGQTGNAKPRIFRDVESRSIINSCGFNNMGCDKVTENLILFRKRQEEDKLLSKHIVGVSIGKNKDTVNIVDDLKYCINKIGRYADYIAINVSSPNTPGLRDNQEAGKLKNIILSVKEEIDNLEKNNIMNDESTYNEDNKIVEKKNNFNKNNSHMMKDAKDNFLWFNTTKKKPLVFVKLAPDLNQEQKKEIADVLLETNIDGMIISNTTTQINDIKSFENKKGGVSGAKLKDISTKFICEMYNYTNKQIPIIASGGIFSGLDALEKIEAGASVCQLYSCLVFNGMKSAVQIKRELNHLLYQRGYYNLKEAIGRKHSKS
Assay [15] is described as follows: inhibition of PAO1 biofilm formation – strain PAO1, LB-PBS medium, absorbance 600 nm, primary screen (AID 1176). Also: test concentration not given here. Conditions: P. aeruginosa PAO1 growth/biofilm, A600, 12 h; higher = more signal.
Assay [16] can be described thus: growth modulation of vineyard yeast isolate – strain RM11-1a, OD600, basal, 24 h, primary screen (AID 1177).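 Also: cultures grown under basal conditions with no added stressor; test concentration not given here.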 Conditions: S. cerevisiae RM11-1a growth, OD600, 24 h; higher = more signal, called active from +8 up or from −8 down.
Assay [17] is described as follows: growth of efflux-deficient E. coli DRC39 – strain DRC39, OD650, 24 h, E. coli filamentation inducers, primary screen (AID 1178).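 Also: growth measured as culture turbidity by optical density at 650 nm; test concentration not given here.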 Particulars: E. coli DRC39 acrAB, higher = more signal, called active from +8 up or from −8 down.
A short description of assay [18]: growth of efflux-deficient E. coli DRC39 – strain DRC39, OD650, 48 h, E. coli filamentation inducers, primary screen (AID 1179).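 Also: screen aims at cell division blockers that make cells filament.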 Particulars: E. coli DRC39 delta-acrAB growth, higher = more signal, called active from +8 up or from −8 down.
Assay [19] in a line: viability profiling in RPMI8226 myeloma cells – cell-based, resazurin fluorescence, basal, 24 h, PK04 Diversity Set, profiling panel (AID 1180).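 Also: RPMI8826 multiple myeloma cell line at 5000 cells per well; test concentration not given here.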 Conditions: higher = more signal.
In assay [20] the target is E3 ubiquitin-protein ligase XIAP (Homo sapiens) (UniProt P98170). The assay can be described thus: small molecules binding XIAP protein – biophysical, small-molecule microarray, fluorescence 635 nm, primary screen (AID 1181).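 Also: score merges 667 nm emission and signal to noise over triplicate slides.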 Particulars: higher = more signal.
E3 ubiquitin-protein ligase XIAP (Homo sapiens), sequence (P98170 whole entry, looked up): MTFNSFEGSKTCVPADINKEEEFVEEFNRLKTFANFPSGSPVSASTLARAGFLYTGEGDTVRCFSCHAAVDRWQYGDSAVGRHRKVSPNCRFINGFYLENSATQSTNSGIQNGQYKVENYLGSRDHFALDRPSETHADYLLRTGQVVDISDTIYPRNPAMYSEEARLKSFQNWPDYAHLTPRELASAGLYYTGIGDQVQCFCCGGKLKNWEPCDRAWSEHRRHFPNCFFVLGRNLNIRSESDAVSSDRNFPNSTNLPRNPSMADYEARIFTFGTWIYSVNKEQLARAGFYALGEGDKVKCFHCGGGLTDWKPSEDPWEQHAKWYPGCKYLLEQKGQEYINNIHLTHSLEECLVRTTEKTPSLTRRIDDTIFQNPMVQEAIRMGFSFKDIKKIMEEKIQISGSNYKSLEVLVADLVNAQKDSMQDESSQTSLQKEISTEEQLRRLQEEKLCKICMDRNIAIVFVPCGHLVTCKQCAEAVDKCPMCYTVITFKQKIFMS

The source made the active and inactive calls. Unless noted, no rule for the calls is given here.

Consider `Cc1ccc([C@H]2C(C(=O)O)=C[C@@H](C(C)(C)C)N2S(=O)(=O)c2ccc(C)cc2)cc1`, for which the z-score in assay [1] was -0.728; in [2] it was -0.85; in assay [3], -0.338; in [4] it was 0.0315; in [5] it was -0.4; in assay [6], -0.892. In addition, the z-score in assay [7] is -0.38 (inactive); in assay [8], -0.0701; in assay [9] it was -1.19; in assay [10] it was -0.654 (inactive); in assay [11] it was -0.553; in assay [12], -0.405 (inactive). Also, the z-score in [13] is -0.648 (inactive); in [15], 0.353 (inactive); in assay [16], -0.0566 (inactive); in assay [17], -1.36 (inactive); in assay [18], -0.387 (inactive); in assay [19], -2.49. Also, the composite z-score in assay [14] was -0.241 (inactive); in assay [20] it was 0.193.
As to `COc1ccc([Si](C)(C)[C@@H]2[C@@H](CCn3cc([C@H](O)c4ccccc4)nn3)O[C@]3(C(=O)N(Cc4cccc(N5C(=O)c6cccc7cccc5c67)c4)c4ccccc43)[C@H]2C)cc1`, the z-score in [1] was -0.381; in assay [2], 0.0092; in [3] it was 0.3; in assay [4], -0.189; in [5], -2.11; in assay [6], 1.07. In addition, the z-score in assay [7] was -0.265 (inactive); in [8] it was -0.681; in assay [9], -0.193; in assay [10], -1.26 (inactive); in assay [11], -0.167; in assay [12], 1.33 (inactive). Further, the z-score in assay [13] is -2.01 (inactive); in assay [15], 0.106 (inactive); in assay [16] it was 2.11 (inactive); in assay [17], -0.494 (inactive); in assay [18], -0.787 (inactive); in [19], -1.19. Further, the composite z-score is 0.736 (inactive) in assay [14] and -0.217 in [20].
As to `CC(=O)NCCCC[C@@H]1NC(=O)[C@@H]2C[C@H](C(=O)NCCCCCCN)[C@H](c3cccc(OCCO)c3)N2C1=O`, the z-score in assay [1] is -0.182; in assay [2], 0.691; in assay [3], 0.268; in [4], 0.213; in assay [5], -0.413; in [6], -1.26. Besides, the z-score in assay [7] was -0.0165 (inactive); in assay [8] it was 0.648; in assay [9] it was 0.0193; in [10] it was -0.358 (inactive); in assay [11] it was -0.55; in [12], -0.652 (inactive). Besides, the z-score in assay [13] is -0.152 (inactive); in assay [15], -0.0617 (inactive); in assay [16], -0.158 (inactive); in assay [17], -0.0095 (inactive); in [18], 0.211 (inactive); in assay [19], -0.257. Besides, the composite z-score was 0.23 (inactive) in [14] and 0.0896 in [20].
Take `CN(C)CCCNC(=O)[C@@H]1c2ccccc2C(=O)N(C2CCCCC2)[C@H]1c1ccc(CO)cc1`: the z-score in assay [1] is 0.634; in assay [2], -0.318; in assay [3] it was 0.821; in assay [4], -0.592; in assay [5] it was -0.514; in [6], 2.43. The z-score in assay [7] was 0.626 (inactive); in [8], 0.363; in [9] it was -0.243; in [10], 0.887 (inactive); in [11], 0.848; in assay [12] it was -0.737 (inactive). The z-score in assay [13] is 0.749 (inactive); in [15], 0.0714 (inactive); in [16], 0.409 (inactive); in assay [17] it was -0.101 (inactive); in assay [18], 0.515 (inactive); in assay [19] it was 0.988. For the same compound, the composite z-score was -0.151 (inactive) in [14] and -0.157 in assay [20].
`COC(=O)[C@@]1(Cc2ccc(OC)cc2)[C@H]2c3cc(C(=O)N4CCCC4)n(Cc4ccc(S(C)(=O)=O)cc4)c3C[C@H]2CN1C(=O)c1ccccc1`: the z-score in [1] was -0.112; in [2] it was 0.842; in [3], 0.47; in assay [4], 0.137; in assay [5], -0.403; in assay [6] it was 2.63. The z-score in assay [7] was -0.606 (inactive); in assay [8], -0.7; in assay [9], -1.15; in [10] it was 0.105 (inactive); in [11], -0.707; in assay [12], 0.63 (inactive). Also, the z-score in [13] is -0.389 (inactive); in [15], 0.122 (inactive); in [16] it was 0.115 (inactive); in assay [17] it was -0.867 (inactive); in assay [18] it was -0.113 (inactive); in assay [19], -0.84. In addition, the composite z-score in [14] was -1.16 (inactive); in assay [20] it was 0.721.
As for `COCC(=C=CC[C@H](O)c1cccc(OCCO)c1)C[C@H](O)COCc1ccccc1`, the z-score in assay [1] was 0.276; in assay [2] it was -0.48; in [3], 0.0978; in [4], 0.103; in assay [5], -0.557; in [6] it was -0.487. Also, the z-score is -0.3 (inactive) in [7]; 0.191 in [8]; -0.701 in assay [9]; -0.359 (inactive) in [10]; -0.136 in [11]; -1.76 (inactive) in [12]. Besides, the z-score in assay [13] was -0.0529 (inactive); in [15], 0.838 (inactive); in assay [16] it was -0.496 (inactive); in [17] it was -0.0164 (inactive); in assay [18], 0.0211 (inactive); in assay [19] it was 0.0473. Moreover, the composite z-score in [14] is -1.65 (inactive); in assay [20], 0.0736.
As to `COCCOC(=O)N1C(=O)[C@@]2(c3cc(C#CC4=CCCCC4)ccc31)[C@H](c1ccc(O)cc1)N1[C@H](c3ccccc3)[C@H](c3ccccc3)OC(=O)[C@H]1[C@@H]2C(=O)NC[C@H](O)c1ccccc1`, the z-score in assay [1] was -0.309; in [2], -0.539; in assay [3] it was 0.778; in assay [4] it was -1.3; in assay [5] it was -3.84; in assay [6] it was -1.83. Besides, the z-score was 2.04 (inactive) in [7]; -1.08 in assay [8]; -1.06 in assay [9]; -2.06 (inactive) in [10]; -1.35 in [11]; 0.237 (inactive) in assay [12]. In addition, the z-score was -2.48 (inactive) in assay [13]; 1.29 (inactive) in assay [15]; 1.94 (inactive) in [16]; -0.396 (inactive) in assay [17]; 0.478 (inactive) in [18]; -2.55 in assay [19]. In addition, the composite z-score in assay [14] is -0.495 (inactive); in [20], 0.0471.
Take `COCC(=C=CC[C@@H](O)c1cccc(OCCO)c1)CCO`: the z-score in assay [1] is 0.611; in assay [2], 0.314; in assay [3] it was 0.356; in [4], 0.55; in assay [5] it was -0.0681; in [6] it was 0.00786. Besides, the z-score is 0.176 (inactive) in assay [7]; 1.15 in assay [8]; -0.447 in [9]; 0.0444 (inactive) in assay [10]; -0.161 in [11]; -0.773 (inactive) in assay [12]. The z-score in assay [13] was -0.0845 (inactive); in [15] it was -0.59 (inactive); in assay [16] it was -0.357 (inactive); in assay [17] it was 0.583 (inactive); in [18], 0.464 (inactive); in assay [19], -0.0794. For the same compound, the values for the composite z-score in assay [14] and in [20] were -2.07 (inactive) and -0.241, respectively.

Values taken from PubChem BioAssay.
